# In PubChem BioAssay AID743279 (National Center for Advancing Translational Sciences (NCATS), 2014):
# Among all 360,000 compounds or so, about 17,000 (4.7%) were called active. Inconclusive results (about 5%) are left out. The entries come from a sample that favours actives as a whole. Values without a mark were called inactive. No stated cut-off is given here; in the data, active means activity change below about -50%; inconclusive means mostly about -30% to -49%; inactive means weaker than that.
# Test: qHTS for Inhibitors of Inflammasome Signaling: IL-1-beta AlphaLISA Primary Screen
# Details: THP-1 LPS/ATP IL-1B secretion, 16 h; at 57.5 µM, hits give low values
# Source text: Inflammasomes are a set of intracellular multi-protein complexes that enable autocatalytic activation of inflammatory caspases and drive the innate immune response to counter harmful agents. […] A qHTS assay, based on AlphaLISA technology, was developed to screen the Molecular Libraries Small Molecule Repository (MLSMR) to look for novel inflammasome inhibitors. The assay detects IL-1B using AlphaLISA anti-IL-1B acceptor and donor beads. A decreased emission signal, indicating reduced IL-1B secretion, is the desired outcome for this assay. NIH Chemical Genomics Center [NCGC] NIH Molecular Libraries Probe Centers Network [MLPCN] MLPCN Grant: MH095513 Assay Provider: Shyam Biswal Ph.D., Johns Hopkins University Immunity. 2012 Jul 27;37(1):85-95. PMID: 22819042 [2] Curr Pharm Des. 2012;18(16):2320-8. PMID: 22390695
# Three microliters containing 3000 THP-1 cells were dispensed into the wells of solid, white, tissue culture treated Greiner 1,536-well plates. Library compounds and positive control, Glyburide, were pin-transferred (23 nL) by a Kalypsys pin-tool equipped with a 1,536-pin array, resulting in final compound concentration ranges of 2.5 nM to 57.5 uM. After 1 hr of cell culture incubation (37 °C, 5% CO2), 1 microL of 1 microg/mL lipopolysaccharide (250 ng/mL, final) and 5 mM ATP (1.25 mM, final) were added to stimulate the cells. After 16 hr of cell culture incubation with the compounds, 1.5 uL of anti-IL-1B acceptor beads (6 ug/mL, final) and biotinylated antibody (0.6 nM, final) were added to the plate, followed by a 1 hr incubation at ambient temperature. To detect the secreted IL-1B, 1.5 uL of AlphaLISA SA-Donor beads (24 ug/mL, final) were added, followed by 30 min of incubation in the dark at ambient temperature. The AlphaLISA signal was read by a PerkinElmer EnVision plate reader with an ultrasensitive luminescence detector and 1536 Plate HTS AlphaScreen aperture (excitation of 680nm and emission of 615nm).
# On the % scale 0 is the no-effect control and ±100 the full control effect.
row,SMILES,activity change
1,Cc1cc(O)ccc1-c1cc(C(=O)NCc2cc(C(F)(F)F)cc(C(F)(F)F)c2)[nH]n1,-53.4% (active)
2,CCn1ccnc1CN(C)C(=O)c1cc(COc2ccc(Cl)cc2OC)on1,-11%
3,CCCCCOc1ccc(/C=C/C(=O)NCCc2nc3ccccc3[nH]2)cc1OC,-2.9%
4,COC(=O)CC(CC(=O)OC)n1cccc1,4.98%
5,Cc1ccc(SCC(=O)N2CCN(c3ccc(F)cc3)CC2)cc1,-12.4%
6,C[C@@H]1CC2=C(C(=O)OC(C)(C)O2)[C@@H](C2CC2)O1,32.1%
7,Cn1cccc1/C=N/NC(=O)c1ccc(OC(F)(F)C(F)F)cc1,81.3%
8,N#Cc1ccc(-c2ccc(Cl)cc2)nc1Oc1ccc(F)cc1,30%
9,Cc1cccc(CC(=O)N2CCN=C2SCc2ccc([N+](=O)[O-])cc2)c1,-73.1% (active)
10,CN1CCN(C(=O)c2ccc(-c3cc4nc(NCc5cccnc5)n(C)c(=O)c4s3)cc2)CC1,-15.2%
11,CCOc1ccc(CCNC(=O)Nc2ccccc2)cc1OCC,30.9%
12,COC(=O)[C@H](CCSC)NC(=O)Nc1ccc(OC)cc1,16.7%
13,COC(=O)C[C@@H]1C=C[C@@H](NS(=O)(=O)c2cccc(OC)c2)[C@@H](CO)O1,-5.98%
14,O=C(c1ccc2ccccc2n1)N1CCN(c2ccccc2Cl)CC1,-2.41%
15,CCCCOc1ccc(Cl)cc1CSc1nncn1N,-10.2%
16,CCCN1CCN(CCCNC(=O)CN2C(=O)COc3ccccc32)CC1,5.04%
17,CN(C)S(=O)(=O)c1cccc(NC(=O)Cc2ccsc2)c1,19.3%
18,O=C(CCN1C(=O)c2ccccc2C1=O)C1=NN[C@@H]2C(=O)N(c3ccc(F)cc3)C(=O)[C@H]12,5.83%
19,Cc1ccc(S(=O)(=O)N2CCC(C(=O)N3CCCCCCC3)CC2)cc1,-8.84%
20,O=C(O)C(=Cc1ccc([N+](=O)[O-])cc1)CCc1ccccc1,0.991%
21,CCOc1ccc(NC(=O)c2ccc(NC(=O)C3CCCO3)cc2)cc1 (stereo unspecified),-7.47%
22,CCCCc1c(-c2ccc(Cl)cc2)ncn1CCc1ccccc1OC,-109% (active)
23,C#CCOCCOCCOCCNc1nc(N2CCN(C(=O)[C@H](CCCCN)n3cc(CCC(=O)O)nn3)CC2)nc(N2CCN(C(=O)[C@H](CCCCN)n3cc(CC(C)O)nn3)CC2)n1 (stereo partly specified),3.3%

row,SMILES,activity change
1,CC(C)(C)OC(=O)N1CCC(C(=O)Nc2cccc(C(=O)NCCc3ccccc3)c2)CC1,17.9%
2,COCOc1cccc(CN2CCC(C)(Oc3ccc(SC)cc3)C2)c1 (stereo unspecified),-9.11%
3,O=C(Nc1nnc(C2CC2)s1)c1ccccn1,12.6%
4,CC(C)(C)S(=O)(=O)N1Cc2cc(CO)cc(CCO)c2[C@H]1CCO,8.29%
5,CCOC(=O)C1=C(C)N(C[C@@H]2CC[C@@H](Cc3ccc(-c4ccccc4)cc3)O2)C(=O)NC1c1ccc([N+](=O)[O-])cc1 (stereo partly specified),-63.7% (active)
6,Cc1ccc(Cn2cc(C(=O)NN)c(=O)c3ccc(F)cc32)cc1,-11.4%
7,COc1ccc(/C=C/C(=O)NC(=S)N2CCCC(C(N)=O)C2)cc1 (stereo unspecified),-22.6%
8,CC(C)NC(=O)c1ccccc1S(=O)c1ccccc1C#N (stereo unspecified),-0.788%
9,OC(c1ccccc1)c1nc(-c2cnc3ccccc3c2)cs1 (stereo unspecified),32.8%
10,c1ccc(Cc2ccc(OCCn3ccnc3)cc2)cc1,-57.5% (active)
11,COc1ccc(NS(=O)(=O)c2ccc(O)c(C(=O)OCC(=O)NC3CCCCC3)c2)cc1,40.3%
12,COc1cccc2sc3cc(NCC[C@@H]4CCCN4C)ccc3c(=O)c12,-71.4% (active)
13,CCN(CCCNC(=O)c1ccc2c(c1)NC(=O)CN2C)c1cccc(C)c1,-98.2% (active)
14,COc1cc([N+](=O)[O-])cc([N+](=O)[O-])c1NC(=O)N1CCOCC1,-92.7% (active)
15,COc1c(F)c(F)c(-c2csc(N)n2)c(F)c1F,-14.1%
16,CCCCn1c(N)c(N(CC(C)C)C(=O)c2cnc(C)cn2)c(=O)[nH]c1=O,-2.8%
17,COc1ccccc1OCc1ccc(C(=O)N2CCN(C)CC2)o1,10.8%
18,Brc1c(CSc2nncc3ccccc23)nc2ccccn12,-74% (active)
19,Cc1cccc(NC(=S)NC23CN4CN(CN(C4)C2)C3)c1,-14.8%
20,CC=CCn1c(SCCCc2ccccc2)nc2c1c(=O)[nH]c(=O)n2C,34.7%
21,COc1ccc(Cl)cc1C=CC=Nc1ccc(S(N)(=O)=O)cc1,-101% (active)
22,O=C(Cn1ccc([N+](=O)[O-])n1)NCc1cccs1,5.04%
23,O=C(O)c1ccc(F)c(S(=O)(=O)Nc2ccccc2)c1,0%

row,SMILES,activity change
1,O=C1CCN(CCCc2ccccc2)CCN1CCO,-16.8%
2,COc1cccc(NC(=O)COC(=O)/C=C/c2ccco2)c1,19.5%
3,Cc1ccc(Cc2c(-c3ccc(C)cc3)nc3c4ccccc4ccn23)cc1,27.7%
4,O=C1OCC2=C1C(c1ccc(Cl)cc1)c1cc3c(cc1O2)OCO3 (stereo unspecified),-0.909%
5,CC(C)(C)C(=O)Nc1cccc(-c2ccc[nH]2)n1,-1.09%
6,C=C1C(=O)[C@]23C[C@H]1CCC2[C@@]1(C)C(C[C@@H]3O)[C@](C)(C(=O)O)CC[C@@H]1O (stereo partly specified),-91.2% (active)
7,O=C(NCCc1ccccn1)c1cc(C(=O)C2CCCCC2)c[nH]1,3.93%
8,O=C(/C=C/[C@H]1O[C@@H](n2ccc(=O)[nH]c2=O)[C@H](O)[C@@H]1O)NCc1ccccn1,21.7%
9,COCCNc1ncnc2c1ncn2[C@H]1CN(CCN2CCOCC2)C[C@@H](CO)O1,1.62%
10,CCCCOCCCNC(=O)C[C@@H]1C[C@@]2(C(=O)OCC)CCCC=C2N(CCC2=CCCCC2)C1=O,-27.8%
11,COc1ccc(CCn2c(=N)c(C(=O)NCc3ccco3)cc3c(=O)n4cccc(C)c4nc32)cc1,-53.7% (active)
12,O=C(NCc1ccccc1)C(c1ccc(F)cc1)N1CCN(C(=O)C2CCCO2)CC1 (stereo unspecified),0%
13,CCCCCCC(=O)Nc1nc(C)c(-c2csc(Nc3cccc(OC)c3)n2)s1,-17.4%
14,Cc1cc(C=O)c(C)n1-c1ccc(NC2CCCCC2)c([N+](=O)[O-])c1,-93.9% (active)
15,CCOC(=O)[C@]12CCCC=C1N(CCC1=CCCCC1)C(=O)[C@H](CC(=O)N1CCCCC1)C2,19.5%
16,CC(C)c1ccc(N2CC(C(=O)Nc3nccs3)CC2=O)cc1 (stereo unspecified),-0.66%
17,O=C(c1cnc(Cl)c(Cl)c1)N1CCN(S(=O)(=O)c2ccc(F)cc2)CC1,-12.3%
18,O=C(NCC1CCCO1)c1cc2c([nH]c3ccccc32)c(-c2ccc(F)cc2)n1 (stereo unspecified),-10.2%
19,Clc1ccc(CN2CCN(/N=C/c3cccnc3)CC2)cc1,11.9%
20,Cc1ccc(-c2csc(NC3OC(=O)c4ccccc43)n2)cc1 (stereo unspecified),-99% (active)
21,C/C(=N\N(C)C)c1ccc(OCCOc2ccc([N+](=O)[O-])cc2)cc1,-52.7% (active)
22,CCCCCCNS(=O)(=O)c1ccccc1Br,14%
23,O=C(Nc1ccc(N2CCN(C(=O)c3ccccc3)CC2)c(Cl)c1)c1ncn[nH]1,-4.07%

row,SMILES,activity change
1,CS(=O)(=O)N(CC(=O)N1CCN(Cc2ccccc2)CC1)c1ccc2c(c1)OCCO2,-2.68%
2,COc1ccccc1-c1n[nH]nc1C1=CC(=O)CC(C)(C)C1,-12.1%
3,Cc1ccc(C)c(NC2=NCC(=O)N2c2ccc3c(c2)OCCO3)c1,1.69%
4,Cc1cn(C2CC(O)C(CO)O2)c(=O)n(CCCc2ccccc2)c1=O (stereo unspecified),0%
5,COc1cc(Cl)ccc1OCc1cc(C(=O)N2CC[C@@H]3CCCC[C@H]3C2)no1,-82.6% (active)
6,COc1cc(C(O)c2nc(-c3cnn(C)c3)cs2)ccc1F (stereo unspecified),25.9%
7,Cc1ccc(S(=O)(=O)c2c[nH]c3ccc(Cl)cc3c2=O)cc1,-2.27%
8,CN(CCO)C(=O)c1nc[nH]c1C(=O)N(C)Cc1ccccc1,26.2%
9,CC(=O)c1c(C)n(-c2ccc(C)cc2)c2ccc(O)cc12,12.1%
10,CCOc1cc2ccccc2cc1C(=O)Nc1ccccn1,9.73%
11,Cc1cc(NC(=O)c2cc3ccccc3o2)no1,45.3%
12,CCOC(=O)c1ccc2[nH]c(C)c(CN3CCN(C)CC3)c(=O)c2c1,13.2%
13,CCOc1ccc(Br)cc1S(=O)(=O)Nc1cccc(S(=O)(=O)N(CC)CC)c1,-3.12%
14,C=CCn1c(SCC(=O)CC(=O)OCC)nc2cc(C(=O)N3CCC(C(N)=O)CC3)ccc2c1=O,-3.87%
15,CN1OC[C@@H]2CN(C(=O)c3cccc4ccccc34)[C@H](c3ccc(N4CCCCC4)cc3)C[C@@H]21,-28.3%
16,C/C(=N\OCC(=O)O)c1ccc(Cl)cc1,0%
17,Cc1ccc(S(=O)(=O)c2cc3c(=O)n4cccc(C)c4nc3n(CCc3ccccc3)c2=N)cc1C,20.8%
18,CN1CCN(C2Cc3ccc(Cl)cc3Sc3ccc(F)cc32)CC1 (stereo unspecified),-63.5% (active)
19,CCOC(=O)/C=C/C(=O)OCC(=O)NC(c1ccccc1)c1ccccc1,-96.9% (active)
20,Cc1ccc(-c2nc3c(Cl)cc(C(F)(F)F)cn3c2Cc2cccc(Cl)c2)cc1,41.1%
21,COc1ccc(C(=O)OCC(=O)Nc2cccc(C(C)=O)c2)cc1OC,20.1%
22,COc1ccc(CSc2nnnn2-c2ccc(C(=O)O)cc2)cc1,-2.8%
